This is part of a sample that, as a whole, favours compounds with a hit. Of some 79,000 tested, about 15% had one in any assay. Unmarked numbers belong to inactive results. Calls of active or inactive are those of the source. Rule as the data show it: active = growth inhibition above about 70%; inactive = the rest.

The values that follow come from PubChem BioAssay (NCI).

A short description of experiment [1]: NCI Yeast Anticancer Drug Screen. Data for the rad50 strain (AID 155).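 Also: 0% = growth of vehicle-only cultures of the same strain.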 Conditions: S. cerevisiae rad50 strain growth inhibition, active compounds read high. An outline of the steps:
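A DNA repair-deficient yeast mutant serves as the test organism; compound-induced growth inhibition is calculated against vehicle-treated cells.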

Experiment [2] can be described thus: NCI Yeast Anticancer Drug Screen. Data for the mec2-1 strain (AID 157). Conditions: S. cerevisiae mec2-1 strain, active compounds read high. An outline of the steps: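 Test agents were screened against the mec2-1 yeast strain, with defined DNA repair or cell cycle alteration. Growth was scored as inhibition against vehicle-only controls.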
A short description of experiment [3]: NCI Yeast Anticancer Drug Screen. Data for the sgs1 mgt1 strain (AID 161).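 Also: 0% = growth of cultures given vehicle only.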 Conditions: S. cerevisiae sgs1 mgt1 strain, active compounds read high. An outline of the steps: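 Genetically altered yeast, compound exposure, growth inhibition relative to vehicle.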
A short description of experiment [4]: NCI Yeast Anticancer Drug Screen. Data for the cln2 rad14 strain (AID 165).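 Also: 0% = growth equal to vehicle treated cultures.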 The note with it: S. cerevisiae cln2 rad14 strain, active compounds read high. An outline of the steps: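 Growth of compound-exposed yeast (cln2 rad14 genotype) measured and expressed as inhibition relative to vehicle.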
Experiment [5] can be described thus: NCI Yeast Anticancer Drug Screen. Data for the bub3 strain (AID 167). The note with it: S. cerevisiae bub3 mutant strain, active compounds read high. In short, it runs like this:
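Inhibition values come from growth of compound-treated mutant yeast normalised to vehicle-treated controls.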

Experiment [6] is described as follows: NCI Yeast Anticancer Drug Screen. Data for the mlh1 rad18 strain (AID 175). The note with it: S. cerevisiae mlh1 rad18 strain growth inhibition, active compounds read high. In short, it runs like this: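 In this whole-cell yeast screen, a strain with altered DNA damage repair is challenged with compound, and its growth is measured against matched vehicle-treated controls.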

Where [7] appears, read: at 5.0 µM (retest, dose inferred, filed as 0.5).
Setting [8] is: at 50.0 µM (retest, dose inferred, filed as 5.0).

For the compound `N/C(CC(=O)NOC(=O)c1ccccc1)=N/OC(=O)c1ccccc1`, the growth inhibition in experiment [1] (setting [7]) was 55%; in experiment [1] (setting [8]), 99% (active); in experiment [1] (at 50.0 µM), 99% (active); in experiment [2] (setting [7]), 19%; in experiment [2] (setting [8]), 99% (active); in experiment [2] (at 50.0 µM) it was 99.5% (active). Further, the growth inhibition was 54% in experiment [3] (setting [7]); 62% in experiment [3] (setting [8]); 99.5% (active) in experiment [3] (at 50.0 µM); 6% in experiment [4] (setting [7]); 100% (active) in experiment [4] (setting [8]); 99% (active) in experiment [4] (at 50.0 µM). Further, the growth inhibition in experiment [5] (setting [7]) was -6%; in experiment [5] (setting [8]), 99% (active); in experiment [5] (at 50.0 µM), 99.2% (active); in experiment [6] (setting [7]) it was 27%; in experiment [6] (setting [8]) it was 99% (active); in experiment [6] (at 50.0 µM) it was 99.2% (active).

Regarding `N#CCN1CCCCCc2ccccc21`, the growth inhibition in experiment [1] (setting [7]) was -4%; in experiment [1] (setting [8]), -3%; in experiment [1] (at 50.0 µM), -26.6%; in experiment [2] (setting [7]) it was 0%; in experiment [2] (setting [8]), -18%; in experiment [2] (at 50.0 µM), -12.7%. The growth inhibition in experiment [3] (setting [7]) was -29%; in experiment [3] (setting [8]), -29%; in experiment [3] (at 50.0 µM) it was -3.15%; in experiment [4] (setting [7]) it was 9%; in experiment [4] (setting [8]) it was -1%; in experiment [4] (at 50.0 µM), 11.2%. Besides, the growth inhibition in experiment [5] (setting [7]) was -14%; in experiment [5] (setting [8]) it was -32%; in experiment [5] (at 50.0 µM) it was -3.2%; in experiment [6] (setting [7]), -18%; in experiment [6] (setting [8]) it was -18%; in experiment [6] (at 50.0 µM) it was -7.65%.

Regarding `CC1(c2ccccc2)OC1C(=O)N(c1ccccc1)c1ccccc1` (stereo not given), the growth inhibition in experiment [1] (setting [7]) was 14%; in experiment [1] (setting [8]) it was 99% (active); in experiment [1] (at 50.0 µM), 95.8% (active); in experiment [2] (setting [7]) it was 18%; in experiment [2] (setting [8]) it was 99% (active); in experiment [2] (at 50.0 µM), 85% (active). The growth inhibition in experiment [3] (setting [7]) was 12%; in experiment [3] (setting [8]) it was 98% (active); in experiment [3] (at 50.0 µM), 53.3%; in experiment [4] (setting [7]), 15%; in experiment [4] (setting [8]), 97% (active); in experiment [4] (at 50.0 µM) it was 96.7% (active). Also, the growth inhibition was 22% in experiment [5] (setting [7]); 98% (active) in experiment [5] (setting [8]); 92.7% (active) in experiment [5] (at 50.0 µM); 21% in experiment [6] (setting [7]); 97% (active) in experiment [6] (setting [8]); 97.7% (active) in experiment [6] (at 50.0 µM).

As to `COc1ccc(C2C(C#N)(C#N)C2(C#N)C#N)cc1`, the growth inhibition in experiment [1] (setting [7]) is 16%; in experiment [1] (setting [8]), 98% (active); in experiment [1] (at 50.0 µM), 63.5%; in experiment [2] (setting [7]), 19%; in experiment [2] (setting [8]), 99% (active); in experiment [2] (at 50.0 µM), 96.5% (active). The growth inhibition in experiment [3] (setting [7]) is 21%; in experiment [3] (setting [8]), 98% (active); in experiment [3] (at 50.0 µM), 98.3% (active); in experiment [4] (setting [7]), 2%; in experiment [4] (setting [8]) it was 99% (active); in experiment [4] (at 50.0 µM), 88% (active). For the same compound, the growth inhibition is 6% in experiment [5] (setting [7]); 98% (active) in experiment [5] (setting [8]); 94.8% (active) in experiment [5] (at 50.0 µM); 22% in experiment [6] (setting [7]); 99% (active) in experiment [6] (setting [8]); 92.7% (active) in experiment [6] (at 50.0 µM).

For `Oc1ccc2c(c1)Cc1ccccc1-2`, the growth inhibition was 1% in experiment [1] (setting [7]); 70% (active) in experiment [1] (setting [8]); 93.2% (active) in experiment [1] (at 50.0 µM); 0% in experiment [2] (setting [7]); 28% in experiment [2] (setting [8]); 87.1% (active) in experiment [2] (at 50.0 µM). Also, the growth inhibition in experiment [3] (setting [7]) was 1%; in experiment [3] (setting [8]) it was 28%; in experiment [3] (at 50.0 µM) it was 53%; in experiment [4] (setting [7]), -8%; in experiment [4] (setting [8]), 70% (active); in experiment [4] (at 50.0 µM), 88.3% (active). The growth inhibition in experiment [5] (setting [7]) is -2%; in experiment [5] (setting [8]) it was 82% (active); in experiment [5] (at 50.0 µM), 98.2% (active); in experiment [6] (setting [7]) it was -1%; in experiment [6] (setting [8]), 72% (active); in experiment [6] (at 50.0 µM) it was 93.1% (active).

With `CCOC(=O)C(=O)N1C(C)=C(C(=O)OCC)CC(C(=O)OCC)=C1C`, the growth inhibition in experiment [1] (setting [7]) was 35%; in experiment [1] (setting [8]) it was 44%; in experiment [1] (at 50.0 µM), -24.6%; in experiment [2] (setting [7]) it was 18%; in experiment [2] (setting [8]), 19%; in experiment [2] (at 50.0 µM), -26.2%. In addition, the growth inhibition in experiment [3] (setting [7]) is 30%; in experiment [3] (setting [8]), 32%; in experiment [3] (at 50.0 µM) it was -17.8%; in experiment [4] (setting [7]) it was 29%; in experiment [4] (setting [8]), 18%; in experiment [4] (at 50.0 µM), -34%. For the same compound, the growth inhibition in experiment [5] (setting [7]) was 27%; in experiment [5] (setting [8]), 25%; in experiment [5] (at 50.0 µM) it was -8.45%; in experiment [6] (setting [7]), 32%; in experiment [6] (setting [8]), 31%; in experiment [6] (at 50.0 µM), -44.1%.

As to `COc1ccc(S(=O)(=O)O)cc1-n1nc(C(=O)Nc2ccccc2)n[n+]1-c1cc(S(=O)(=O)[O-])ccc1OC`, the growth inhibition in experiment [1] (setting [7]) is 2%; in experiment [1] (setting [8]), 9%; in experiment [1] (at 50.0 µM) it was 19.1%; in experiment [2] (setting [7]), 1%; in experiment [2] (setting [8]), 3%; in experiment [2] (at 50.0 µM), 39.8%. Further, the growth inhibition in experiment [3] (setting [7]) is 10%; in experiment [3] (setting [8]) it was 4%; in experiment [3] (at 50.0 µM) it was 22%; in experiment [4] (setting [7]), 0%; in experiment [4] (setting [8]) it was 2%; in experiment [4] (at 50.0 µM) it was 0.4%. Besides, the growth inhibition was -3% in experiment [5] (setting [7]); 2% in experiment [5] (setting [8]); -10.6% in experiment [5] (at 50.0 µM); 1% in experiment [6] (setting [7]); -61% in experiment [6] (setting [8]); 63.9% in experiment [6] (at 50.0 µM).

In the case of `Cc1nc(Cl)c(C#N)c(C)c1[N+](=O)[O-]`, the growth inhibition in experiment [1] (setting [7]) is -103%; in experiment [1] (setting [8]), 91% (active); in experiment [1] (at 50.0 µM) it was 79.9% (active); in experiment [2] (setting [7]) it was -31%; in experiment [2] (setting [8]) it was 81% (active); in experiment [2] (at 50.0 µM), 81.9% (active). The growth inhibition is -46% in experiment [3] (setting [7]); 84% (active) in experiment [3] (setting [8]); 70.3% (active) in experiment [3] (at 50.0 µM); -37% in experiment [4] (setting [7]); 75% (active) in experiment [4] (setting [8]); 87% (active) in experiment [4] (at 50.0 µM). Also, the growth inhibition is -63% in experiment [5] (setting [7]); 83% (active) in experiment [5] (setting [8]); 75.3% (active) in experiment [5] (at 50.0 µM); -115% in experiment [6] (setting [7]); 91% (active) in experiment [6] (setting [8]); 84.8% (active) in experiment [6] (at 50.0 µM).

Turning to `C#CCCOC(=O)CC1=C(C)/C(=C/c2ccc(S(C)=O)cc2)c2ccc(F)cc21` (stereo not given), the growth inhibition in experiment [1] (setting [7]) is 23%; in experiment [1] (setting [8]), 88% (active); in experiment [1] (at 50.0 µM), 84.3% (active); in experiment [2] (setting [7]), 18%; in experiment [2] (setting [8]), 84% (active); in experiment [2] (at 50.0 µM), 90.2% (active). The growth inhibition in experiment [3] (setting [7]) is 65%; in experiment [3] (setting [8]), 73% (active); in experiment [3] (at 50.0 µM), 88% (active); in experiment [4] (setting [7]) it was 43%; in experiment [4] (setting [8]), 41%; in experiment [4] (at 50.0 µM) it was 85.2% (active). The growth inhibition in experiment [5] (setting [7]) was 51%; in experiment [5] (setting [8]) it was 85% (active); in experiment [5] (at 50.0 µM), 86.4% (active); in experiment [6] (setting [7]), 21%; in experiment [6] (setting [8]), 83% (active); in experiment [6] (at 50.0 µM) it was 85.9% (active).

Consider `Cn1c2c(c3ccccc31)CCN(CCN1CCN(c3cccc(Cl)c3)CC1)C2=O`, for which the growth inhibition was 34% in experiment [1] (setting [7]); 34% in experiment [1] (setting [8]); 88.8% (active) in experiment [1] (at 50.0 µM); 7% in experiment [2] (setting [7]); 7% in experiment [2] (setting [8]); 85.1% (active) in experiment [2] (at 50.0 µM). The growth inhibition was 1% in experiment [3] (setting [7]); 1% in experiment [3] (setting [8]); 87.8% (active) in experiment [3] (at 50.0 µM); 15% in experiment [4] (setting [7]); 15% in experiment [4] (setting [8]); 91.3% (active) in experiment [4] (at 50.0 µM). Also, the growth inhibition in experiment [5] (setting [7]) is -17%; in experiment [5] (setting [8]) it was -17%; in experiment [5] (at 50.0 µM), 87.8% (active); in experiment [6] (setting [7]) it was 10%; in experiment [6] (setting [8]) it was 10%; in experiment [6] (at 50.0 µM), 80.6% (active).
